# Among all 48,000 compounds or so, about 13,000 (27%) showed an effect of 50% or more. The list shows a part of the results.
# System: Wolbachia pipientis
# Test: Anti-Wolbachia Cell-Based Screen
# Type: functional
# Parameters: scale not given: in the data most compounds retested in dose-response had high values
# Details: 5 µM
row,SMILES,Percent Effect [%]
1,CCN1CCO[C@@H]2CN(C(=O)COC3CCCC3)C[C@@H]2C1.O=C(O)C(F)(F)F,2.686
2,CCC(Cn1ccc2[nH]c(=O)c(C#N)cc2c1=O)OC (stereo unspecified),-23.91
3,Cc1cc(N2CCCCC2Cn2nc(C)cc2C)n2ncnc2n1 (stereo unspecified),-7.962
4,CS(=O)(=O)NC[C@]12COC[C@H]1CN(C(=O)C1CC=CC1)C2,99.92
5,Cc1nn(C)c(Oc2cccnc2)c1NC(=O)C1CCCO1 (stereo unspecified),5.234
6,CCC1CN(C(=O)c2cccc(O)c2)CCC(=O)N1Cc1ccccc1 (stereo unspecified),8.552
7,Nc1cc(C(=O)NCC2CCN(CCc3ccccc3)C2)ccn1 (stereo unspecified),-3.918
8,CC(C)n1[nH]c(=O)c2c1NC(=O)CC2c1ccc2ncccc2c1 (stereo unspecified),8.497
9,Cc1ccccc1-c1cc(NC(=O)NC2CCC(O)CC2)n(CCO)n1 (stereo unspecified),-35.4
10,C=Cn1ncc(CN2C[C@@H]3CCCN3C[C@H]2Cc2ccccc2)c1C,116.6
11,COCC(=O)N[C@H](C)c1onc(-c2ccc(F)cc2)c1C(=O)O,-10.17
12,Fc1cnc(N2CCCn3cnc(COc4cccnc4)c3C2)nc1.O=C(O)C(F)(F)F,88.73
13,CC1COCCN1C(=O)c1cccc(OCc2cscn2)c1 (stereo unspecified),-3.154
14,Cc1cccc(S(=O)(=O)NC(=O)c2ccc3c(c2)nnn3C)c1,-16.64
15,COc1ccc(C(=O)N2C[C@@H](C(=O)O)[C@H](c3cccc(F)c3)C2)c(O)c1,-6.268
16,CC(=O)N1CCCC(C(=O)N2Cc3nc(C)n(C)c(=O)c3C2)C1 (stereo unspecified),7.499
17,Cn1cc(CN2CC3(CCN(Cc4ccsc4)C3)C2)cn1,-4.449
18,CC(=O)N1CCC(CCNC(C)c2cc(F)cc(F)c2)CC1 (stereo unspecified),-11.21
19,COCCN1CCO[C@@H]2CN(C(=O)Cc3ccc(F)cc3)CC[C@@H]2C1.O=C(O)C(F)(F)F,12.24
20,Cc1cc(F)ccc1OC1(C(=O)O)CCN(Cc2nccn2C)CC1,-12.18
21,Cc1cnn(CC2CCN(c3cc(C(C)C)nc4ccnn34)CC2)c1,-2.497
22,CC(C)Cc1cc(C(=O)NCCc2nnc(N)s2)n(C)n1,6.947
23,Cc1cc(NC(=O)CCN2CCCCC2Cn2cccn2)no1 (stereo unspecified),107.3
24,O=C(c1cnns1)N1CCN(c2ccc(F)cc2Cl)CC1,-2.521
25,CN1CCN(Cc2cn3c(n2)CN(Cc2ccc(F)cc2)CC3)CC1.O=C(O)C(F)(F)F.O=C(O)C(F)(F)F.O=C(O)C(F)(F)F,107.8
26,COc1ccnc(N2CCC(=O)N(CC3CC3)C(C(C)C)C2)n1 (stereo unspecified),-66.14

row,SMILES,Percent Effect [%]
1,Cc1ccc(N2CC[C@@H]3[C@@H]2CCN3C(=O)Cc2ccccc2)nn1.O=C(O)C(F)(F)F,108
2,CC(=O)N1CCC(N2CCOC[C@H]2c2nc(-c3ccccc3)c[nH]2)CC1,-17.76
3,CCn1nc(CNC(=O)C2CCCN(CC(N)=O)C2)c2ccccc21 (stereo unspecified),4.996
4,O=C1CCCN1CCCN1CCCC(Cn2cncn2)C1 (stereo unspecified),2.08
5,CNC(=O)NC(=O)CN1CCCC(Cc2ccccc2OC)C1 (stereo unspecified),-10.54
6,Cn1cnc2c1C(COCC1CC1)CN(c1ncccn1)C2.O=C(O)C(F)(F)F.O=C(O)C(F)(F)F (stereo unspecified),100.9
7,N[C@@H]1CC[C@@H]1NC(=O)c1ccccc1OC(F)(F)C(F)F,-9.663
8,CC(C)N1[C@H](CN2CCCC2)C[C@@H]2CN(C(=O)c3ccoc3)CC[C@@H]21.O=C(O)C(F)(F)F.O=C(O)C(F)(F)F,-8.643
9,COc1c(NS(=O)(=O)c2ccc(C)c(C)c2)c(C)nn1C,-13.12
10,Cc1cc(-c2cccc(C(=O)O)c2)nc(C2CCN(C(C)C)CC2)n1,102.4
11,COCC(=O)N1CCc2[nH]c(=O)ccc2C1,-6.404
12,COc1cc(N2C[C@@H]3COC[C@@H](Cc4nc(C)no4)[C@@H]3C2)ncn1,118.7
13,O=C(O)[C@@H]1CN(C(=O)c2ccc(F)c(F)c2)C[C@H]1c1cccc(F)c1,133.7
14,CCc1c(C(=O)N2CCN(C)[C@@H]3CS(=O)(=O)C[C@@H]32)[nH]c2ccccc12,-4.01
15,CC(C)C(NC(=O)c1nc(N2CCOCC2)ncc1Cl)c1cccs1 (stereo unspecified),8.573
16,CC(C)C(=O)N1Cc2ccccc2CC2(CCCCN2C)C1 (stereo unspecified),96.75
17,CNC(=O)CN1CCC(c2cc(OC)cc(OC)c2)C1 (stereo unspecified),8.564
18,COCc1ncn2c1CN(S(=O)(=O)c1cccc(F)c1)CC2,-3.986
19,O=S(=O)(CC1CCCCC1)NCc1ccnc(O)c1,-10.25
20,COCCOCC(=O)NC(C#N)c1cccc(Cl)c1Cl (stereo unspecified),-5.462
21,CCN(CC)Cc1ccc(C(=O)N2CCN(CC(C)O)CC2)cc1 (stereo unspecified),-1.675
22,Cc1ccc(CNC(=O)CN2C=Nc3ccccc3S2(=O)=O)s1,1.242
23,CN(Cc1cccc(OC(F)(F)F)c1)C(=O)Cc1ccon1,-6.414
24,Cc1nc[nH]c1CN(Cc1ccccc1F)C1CC(C)(C)NC(C)(C)C1.O=C(O)CC(O)(CC(=O)O)C(=O)O,111.6
25,CC(Cc1ccco1)NC(=O)NCc1ncnn1C (stereo unspecified),9.946
26,CC(C)CN(C)c1ccc(C(=O)N2CCCC2c2cnn(C)c2)cn1 (stereo unspecified),-4.627

row,SMILES,Percent Effect [%]
1,CC(C)C1=NOC2(CCN(Cc3c[nH]c4ccccc34)CC2)C1,126.9
2,Cn1cc(C2CCCN2C(=O)c2cnc(-c3ccccn3)s2)cn1 (stereo unspecified),99.88
3,COc1ccc(NC(=O)N2CCCC2c2ccco2)cc1OC (stereo unspecified),20.26
4,O=C(NCC1CCCO1)c1nc2c(s1)CCCN2C(=O)C1CC1 (stereo unspecified),108.2
5,COc1cccc(CCC(=O)N2CCC[C@@H](N)[C@@H]2c2ccccc2F)c1.Cl,156.6
6,Cc1ccc(-c2noc([C@@H]3Cc4nc[nH]c4CN3)n2)cc1,1.545
7,CC(=O)N1CCC(c2cc(C(F)(F)F)n3ccnc3n2)CC1,1.424
8,Cc1ccc(C)c(Oc2ccc(CNC(=O)C3CCC(=O)N3)cn2)c1 (stereo unspecified),-2.356
9,O=C(CC1CC1)NCc1cn2c(n1)CN(Cc1cccc(F)c1)CC2.O=C(O)C(F)(F)F,2.246
10,CC(C)CN1CCN(S(=O)(=O)c2cn(C)cn2)[C@H]2CS(=O)(=O)C[C@H]21,-0.9827
11,CCn1cc2c(n1)C(COCC1CC1)CN(C(=O)c1cc(C)on1)C2 (stereo unspecified),-20.07
12,CN(CCn1ccc2ccccc21)C(=O)Cc1n[nH]c(=O)[nH]1,0.08952
13,CS(=O)(=O)NC1CCCN(C(=O)NCc2cccnc2)C1 (stereo unspecified),-6.706
14,CC(C)CNC(=O)C[S+]([O-])Cc1csc(C2CCCCC2)n1 (stereo unspecified),-4.765
15,CCNC(=O)c1ccc(N2CCCC(c3nccn3C(C)C)C2)nc1 (stereo unspecified),-0.11
16,Cc1nonc1CN(C)Cc1c[nH]nc1-c1ccc(F)cc1F,1.804
17,CCNC(=O)[C@@H]1C[C@H](N)CN1c1cc(C(F)(F)F)nc(N(C)C)n1,-10.07
18,O=C(O)CSc1nnc(-c2ccn[nH]2)n1-c1cccc(C(F)(F)F)c1,-2.54
19,CC(=O)Nc1cc(C(=O)Nc2cc(CC(C)(C)C)nn2C)ccc1F,-21.96
20,COc1ccc(CN2CCn3cncc3C2)cc1Cn1cncn1,18.87
21,O=C(O)C(F)(F)F.O=C([C@H]1C[C@@H]2[C@@H](C1)OCCN2CC1CC1)N1CCCC1,-8.225
22,C1CC(N2Cc3nnn(CC4CC4)c3C(COCC3CC3)C2)C1.O=C(O)C(F)(F)F (stereo unspecified),96.7
23,Cc1cccn2c(CNC(C)CO)cnc12 (stereo unspecified),5.706
24,Cc1ccc(CN2CCc3onc(C(=O)N4CCCC4)c3C2)o1.O=C(O)C(F)(F)F,105.8
25,CN(C)[C@@H]1CO[C@H](CNC(=O)Nc2ccccc2)[C@H]1O,-15.17
26,Cc1cnc(CCNC(=O)NCCc2ccc(O)cc2)s1,116.1

row,SMILES,Percent Effect [%]
1,CC(C)(C#N)CCCS(=O)(=O)c1nccn1-c1cccc(F)c1,-8.679
2,CCSc1ncc(CN2CCN(c3ccc(C#N)cc3)C(=O)C2)cn1,-0.09513
3,COc1cccc(CNCCc2cc(F)cc3c2OCOC3)c1,-0.9463
4,O=C(NCCOc1ccc(F)cc1)C1CCCN(C(=O)C2CC2)C1 (stereo unspecified),-0.9975
5,Fc1ccc(C(CNc2ccncn2)N2CCCC2)cc1 (stereo unspecified),85.77
6,CS(=O)(=O)NCCCNCc1cc(F)ccc1Br,85.45
7,O=C(CCN1CCC(C(=O)c2cc(F)ccc2F)CC1)NC1CCCC1,-34
8,CCOc1cc(CNc2nnn(C)n2)ccc1OCc1ccc(Cl)cc1,121.9
9,Cc1ocnc1C(=O)N(C)[C@@H]1CC[C@@H](Oc2ccccc2)[C@@H]1O,100.2
10,O=C(C1CSc2ccccc2O1)N1CCN(CCO)CC1 (stereo unspecified),-0.8425
11,Cl.O=S1(=O)CCC(NCCn2cncc2-c2ccc3c(c2)CCCO3)C1 (stereo unspecified),81.24
12,CSCC(C)(O)CNC(=O)c1cc(Br)ccc1Cl (stereo unspecified),7.074
13,CCOCCCNC(=O)C1(C)CCC(=O)N1Cc1ccccc1F (stereo unspecified),119.7
14,Cc1ccc(CN2CCC3(C2)C(=O)N(CC(N)=O)c2ccccc23)s1 (stereo unspecified),-16.39
15,Cc1nccc(N2CC[C@@H]3[C@@H](CCC(=O)N3CCc3ccccc3)C2)n1,-6.653
16,Cn1cnnc1CC1CCN(Cc2nn(C)c3cccc(Cl)c23)CC1,-2.14
17,CC1CN(CC(=O)NC(=O)NCc2cccs2)CCN1CC(F)(F)F (stereo unspecified),103.7
18,O=C(C1CCCO1)N1CCc2nnc(Cn3cccc3)n2CC1 (stereo unspecified),-14.83
19,Cc1ccc(C(C(=O)NCCc2nc(C)cc(=O)[nH]2)N(C)C)cc1 (stereo unspecified),-13.39
20,CS(=O)(=O)c1ccc(CN2C[C@@H]3OCC(=O)N(CC(N)=O)[C@@H]3C2)cc1,4.5
21,CCNc1nc(-c2cccnc2)c(-c2ccnc(N3CCOCC3)n2)s1,59.36
22,O=C(Cn1cccn1)N1CCC(Cn2cc(-c3ccsc3)nn2)CC1,4.923
23,O=C(c1cc(F)cc(F)c1)N1CCC2(CC1)CC2,32.79
